Screening results (PubChem)
PNC assembly inh = High Content Assay for Compounds that inhibit the Assembly of the Perinucleolar Compartment; PC3M PTB-GFP, PNC prevalence imaging, 16 h; stronger effect = lower value; activity change (PNC), negative = inhibition, % at 10 µM; actives 3.1% (n = 140,000); AID 2417, 2010;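 active = readout at or below -70, meaning at least 70% loss of cells showing the perinucleolar compartment, a nuclear body marking cancer cells; inconclusive = readout between -30 and a set limit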
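PC3M cells stably expressing PTB-GFP, 750–1000 cells/well, treated 16 h at 37 °C with compound (23 nl of library stock), in duplicate. After paraformaldehyde fixation and Hoechst stain, imaged at 20x; PNC prevalence scored by image analysis.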
LMNA splice mod = qHTS Assay for Modulators of Lamin A Splicing | HeLa LMNA splicing GFP/RFP minigene ratio, 48 h | Potency, µM (series often up to 46.1 µM), usual class: inhibitors | actives 0.01% (n = 200,000); active = well fitted inhibition curve with a large enough effect in the signal ratio, with a control signal flat, not every such curve was filed as active; inconclusive = small, poorly fitted or top-dose-only effect, or effect the other way, or a change in a side signal; the % refers to the signal ratio
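S3 HeLa cells stably expressing lamin A-EGFP splicing minigene plus DsRed2, 600 cells/well, 48 h compound exposure at 37C. Laser-scanning cytometry; analysed as GFP (500-530 nm)/RFP (575-640 nm) total intensity ratio; 0.5% DMSO vehicle.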
IMPase inh = qHTS Assay for Identifying the Cell-Membrane Permeable IMPase Inhibitors; inhibition (IP1 accumulation), % at 46.1 µM; Inositol monophosphatase 1 (Rattus norvegicus), P97697; CHO-M1 cells, IP1 accumulation, HTRF TR-FRET ratio; 120,000 tested, under 10 active; active = well fitted curve in the direction sought with a large enough effect in the signal ratio, not every such curve was filed as active; inconclusive = small, poorly fitted or top-dose-only effect, or a change in a side signal; inactive = no such curve, though single readings can be large or run the other way; the % refers to the signal ratio;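 also: cells stimulated with carbachol in lithium chloride buffer; higher means more IMPase inhibition seen as more IP1 and lower FRET ratio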
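In this qHTS, compounds (final up to 46 uM) act on CHO-M1 cells that are then activated through the M1 receptor with carbachol, in pH 7.4 buffer containing 50 mM LiCl, for 30 min. IP1 accumulation is quantified by the IP-One immunoassay.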
ALDH1A1 block = qHTS Assay for Inhibitors of Aldehyde Dehydrogenase 1 (ALDH1A1) | Purified ALDH1A1, NADH fluorescence, propionaldehyde substrate | Potency, µM (highest dose often 75.3 µM), usual class: inhibitors | actives 7.3% (n = 220,000)
Target sequence (P00352 whole entry, looked up): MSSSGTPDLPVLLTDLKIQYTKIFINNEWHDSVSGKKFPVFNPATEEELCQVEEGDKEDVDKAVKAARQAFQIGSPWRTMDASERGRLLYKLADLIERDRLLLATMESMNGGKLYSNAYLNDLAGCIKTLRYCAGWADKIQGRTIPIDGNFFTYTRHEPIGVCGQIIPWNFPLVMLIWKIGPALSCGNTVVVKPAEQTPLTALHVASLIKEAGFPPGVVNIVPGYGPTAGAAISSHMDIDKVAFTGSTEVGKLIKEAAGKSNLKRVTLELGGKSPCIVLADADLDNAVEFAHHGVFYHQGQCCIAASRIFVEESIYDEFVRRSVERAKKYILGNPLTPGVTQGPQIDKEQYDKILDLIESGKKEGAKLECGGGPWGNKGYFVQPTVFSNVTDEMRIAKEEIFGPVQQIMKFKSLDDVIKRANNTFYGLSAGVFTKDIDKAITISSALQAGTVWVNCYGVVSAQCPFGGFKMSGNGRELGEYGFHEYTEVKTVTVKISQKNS
KinaseGlo FLuc = Counterscreen for Luciferase (Kinase-Glo TM) Inhibition | Luciferin 4-monooxygenase (Photuris pensylvanica), Q27757 | Kinase-Glo luciferase, ATP luminescence, 8 min | Potency, µM (series often up to 38.3 µM), usual class: inhibitors | actives 0.28% (n = 200,000) | AID 1379, 2008; active = well fitted inhibition curve with a large enough effect; inconclusive = small, poorly fitted or top-dose-only effect; also: nearly all actives have a fitted effect of over 60% in size
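Recombinant Kinase-Glo luciferase, 10 uM ATP (linear range), luciferin; imidazole pH 7.2 / KCl / MgCl2 / Tween / BSA buffer; 8 min RT; luminescence.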
HPGD inh = qHTS Assay for Inhibitors of HPGD (15-Hydroxyprostaglandin Dehydrogenase). 15-hydroxyprostaglandin dehydrogenase [NAD(+)] (Homo sapiens), P15428. purified HPGD, NADH fluorescence kinetic, PGE2 substrate. Potency, µM, most hits filed as inhibitors. actives 4.3% (n = 150,000). AID 894, 2007
Target sequence (P15428 whole entry, looked up): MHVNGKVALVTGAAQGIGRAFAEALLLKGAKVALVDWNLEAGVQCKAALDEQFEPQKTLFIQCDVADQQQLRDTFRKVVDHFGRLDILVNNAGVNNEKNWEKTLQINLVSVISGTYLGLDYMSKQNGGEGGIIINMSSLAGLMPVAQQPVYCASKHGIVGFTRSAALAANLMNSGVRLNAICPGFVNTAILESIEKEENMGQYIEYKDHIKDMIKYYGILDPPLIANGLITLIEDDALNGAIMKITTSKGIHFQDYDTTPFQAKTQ
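20 nM HPGD preincubated 15 min at room temperature with compound in 50 mM Tris-HCl pH 8, 0.01% Tween 20. Started with 1 mM NAD+ and 30 uM prostaglandin E2; NADH fluorescence (360/450 nm) read 5 times over 30-s intervals, last minus first.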
Hits are given with their value; - = inactive; ? = inconclusive; . = no result given; [ ] = remark or other dose. Hits are enriched below; roughly 10% of the tested compounds scored in any of these assays. Unless noted, calls follow the shape of the dose curve; as a rule, active = well fitted inhibition curve with a large enough effect (not every such curve was filed as active); inconclusive = small, poorly fitted or top-dose-only effect, or another doubt; inactive = no such curve, though single readings can be large or run the other way.

SMILES | PNC assembly inh | LMNA splice mod | IMPase inh | ALDH1A1 block | KinaseGlo FLuc | HPGD inh
COc1cc(SC#N)ccc1N=Cc1c(C)[nH]n(-c2ccc(C)c(C)c2)c1=O | - | ? | . | 0.282µM | ? | -
Cc1ccc(OC(=O)c2snnc2C)cc1C | . | - | . | . | . | .
Cc1ccc(C(O)C2=CCCC2=O)cc1 (stereo not given) | . | . | . | - | - | -
CNC(=O)COC(=O)[C@@H](Nc1ccc(S(=O)(=O)N2CCOCC2)cc1[N+](=O)[O-])C(C)C | -113 | - | . | ? | - | -
COc1ccc(NCC(=O)N/N=C(\C)c2cc3ccccc3o2)cc1 | . | . | . | 25µM | - | .
Cc1ccccc1C(=O)NC1CCN(Cc2nnnn2Cc2ccc(F)cc2)CC1 | ? | - | - | ? | . | .
Cc1cccc(N2CCN(C(=O)c3cn(C4CCCCC4)c(=O)c4c3c3ccccc3n4C)CC2)c1C | . | . | - | . | . | .
Cc1ccc(S(=O)(=O)N[C@H]2COC(=O)[C@@H](Cc3ccccc3)NC(=O)[C@@H](C)COC(=O)C/C=C\[C@@H]2C)cc1 | . | . | . | -[13.5 µM] | . | .
Cc1ccc(Nc2nc(CSc3nnc(-c4ccccc4)n3C)cs2)cc1 | ? | ? | . | - | - | -
Cc1ccc(C(=O)CSc2nccn2-c2ccccc2)cc1 | - | - | - | ? | - | -
CC(C)(C)c1ccc(C(=O)Nc2ccc(N3CCOCC3)cc2)cc1 | - | ? | - | - | - | -
O=C(NCCS(=O)(=O)N1CCN(c2ccccc2)CC1)C(c1ccccc1)c1ccccc1 | . | - | . | . | . | .
O=C(CCS(=O)(=O)c1ccc(Br)cc1)Nc1ccc2c(c1)OCO2 | - | - | - | ? | - | -
COc1ccccc1CNc1nc(-c2ccccc2OC)nc2ccccc12 | . | ? | . | - | . | .
O=C(CN(Cc1ccccc1Cl)C(=O)c1ccc(CN2CCOCC2)o1)NCc1ccccc1 | ? | - | - | 13µM | - | -
O=C(COC(=O)C(O)c1ccccc1)NC12CC3CC(CC(C3)C1)C2 (stereo not given) | - | - | - | 31.6µM | - | -
CCCCn1nnnc1SCC(=O)c1ccc(C)c(C)c1 | - | ? | - | 7.94µM | . | .
Cc1cc(C(=O)N2CCCC(C(=O)c3ccc4ccccc4c3)C2)nn1C (stereo not given) | . | . | . | ? | - | .
O=C1C=CC2=C3c4cc(O)c(O)cc4C[C@@]3(O)COC2=C1 | . | . | . | - | - | 11µM
O=C(c1ccc(-c2ccc([N+](=O)[O-])cc2)o1)N1CCCCC1 | ? | ? | . | 11.2µM | - | 7.08µM
COC(=O)c1ccc(C(NC(=O)OCc2ccccc2)/C(I)=C/[C@@H](C)C(=O)NCC2CC2)cc1 (stereo not given in full) | . | . | . | - | - | 14µM
O=C1CC(N2CCN(c3cccc(C(F)(F)F)c3)CC2)C(=O)N1c1ccc(F)cc1 (stereo not given) | - | - | - | - | - | -
COc1ccc(NC(=O)CN2CCN(C3c4ccccc4-c4ccccc43)CC2)cc1 | ? | ? | - | 22.4µM | - | -
Cc1ccc2cc3cc(C(=O)N4CC(C)CC(C)C4)oc3nc2c1 (stereo not given) | ? | - | - | 25.1µM | - | 15.8µM
CCC(CC)C(=O)N1CCc2cc(OC)c(OC)cc2C1COc1ccc(C(=O)OC)cc1 (stereo not given) | . | - | . | . | . | .
SMILES | PNC assembly inh | LMNA splice mod | IMPase inh | ALDH1A1 block | KinaseGlo FLuc | HPGD inh
O=C(Nc1ccc(Cl)cc1)[C@@H]1[C@@H]2C(=O)N(c3ccc(Cl)cc3)C(=O)[C@@H]2[C@H]2C=CC=NN21 | ? | - | - | ? | - | -
CCOc1ccccc1C(=O)NC1CCN(Cc2nnnn2C2CCCC2)CC1 | ? | - | - | 28µM | - | -
CCN(CC)c1ccc(NC(=O)c2ccccc2Br)cc1S(=O)(=O)Nc1ccccc1OC | - | ? | . | 1.6µM | - | 2.2µM
Cc1[nH]n(-c2ccc(Cl)cc2)c(=O)c1C(=O)c1ccccc1 | . | - | . | - | - | .
Cc1oc2ncn(C)c(=O)c2c1C(=O)N1CCN(c2ccc(Cl)cc2)CC1 | . | - | . | . | . | .
CCCN(C(=O)c1cc(S(=O)(=O)N2CCc3ccccc32)cn1C)c1ccc(OCC)cc1 | . | - | . | . | . | .
O=C(CCNS(=O)(=O)c1cccc2nonc12)NCCc1ccc(Cl)cc1 | - | - | - | 20µM | - | -
O=C(CSc1nc2ccccc2nc1Cc1ccc(Cl)cc1)N1CCc2ccccc21 | . | - | . | . | . | .
CCOC(=O)c1nn(-c2cccc(OC)c2)c2nc(CC)c(C#N)c(=O)n12 | -109 | - | . | ? | - | -
CCNC(=S)NNC(=O)c1ccccc1Cl | -80.5 | - | . | - | - | -
Cc1noc(C)c1-c1ccc2ncnc(N3CCN(C)CC3)c2c1 | . | 7.1µM | . | ? | . | .
COc1cc(NC(=O)NCCn2nnc3cc(S(=O)(=O)N(C)C)ccc32)cc(OC)c1OC | . | - | . | . | . | .
Cc1cc(=O)[nH]c2c(N=Nc3ccc(O)cc3)c(N)nn12 | . | . | . | 18µM | - | .
CCOC(=O)N1CCC(NC(=O)C2CCN(C(=O)N3CC(C)Oc4ccc(C)cc43)CC2)CC1 (stereo not given) | ? | - | - | 7.94µM | - | -
CCCC[C@@H]1C[C@H]1C(NS(=O)(=O)c1cccc2cccnc12)c1ccc(-c2ccccc2)cc1 (stereo not given in full) | . | . | . | - | - | -
Cc1ccc(CSC2=Nc3ccccc3C3=NC(CCC(=O)NC4CCCCC4)C(=O)N23)cc1 (stereo not given) | . | - | . | . | . | .
CC(C)C(=O)Nc1cccc(C(=O)Nc2nnc(C(F)(F)F)s2)c1 | . | . | - | . | . | .
COc1ccc2nc(Nc3sc4c(c3C(N)=O)CCCC4)sc2c1 | - | ? | - | 8.9µM | - | 16µM
CN(C)Cc1ccccc1-c1ccc2ncnc(N3CCOCC3)c2c1 | . | - | . | - | - | -
CCNC(=S)NNC(=O)c1ccccn1 | ? | ? | . | - | - | -
CCOC(=O)C1CCCN(C2CC(=O)N(c3ccccc3)C2=O)C1 (stereo not given) | . | ? | . | ? | - | .
CC(=O)N(Cc1cc(=O)[nH]c2ccccc12)c1cccc(C)c1 | - | - | - | 20µM | - | ?
Cc1cc(C(=O)OCC(=O)N2CCN(c3ccccc3)CC2)c2ccccc2n1 | - | - | - | 22µM | - | -
Cc1ccc(-c2csc(/C(C#N)=C/c3ccccc3Cl)n2)cc1 | . | . | - | . | . | .
O=C(C1CCCN(S(=O)(=O)c2cccc3cccnc23)C1)N1CCN(c2ccc(F)cc2)CC1 (stereo not given) | -81 | - | - | - | - | -
SMILES | PNC assembly inh | LMNA splice mod | IMPase inh | ALDH1A1 block | KinaseGlo FLuc | HPGD inh
O=C(O/N=C1\C(=O)N(c2ccccc2)c2ccccc21)C1CC1 | . | ? | . | - | - | .
Cc1ccc(-n2ncc(C(=O)Nc3ccc4c(c3)OCO4)c2C2CCN(C(=O)OC(C)(C)C)CC2)c(C)c1 | . | - | . | . | . | .
Fc1ccccc1 | . | . | . | - | . | -
Cc1ccc(NC(=O)c2cnc(SCC(=O)N3CCCc4ccccc43)n(C)c2=O)cc1C | . | - | . | . | . | .
O=C(COc1ccc([N+](=O)[O-])cc1)N(Cc1ccccc1)Cc1ccccc1 | - | ? | . | 14µM | - | -
Cc1ccc(C(NC(=O)N2CCCC2)C(Cl)Cl)cc1F (stereo not given) | . | - | . | 11µM | - | .
COc1cc2c(cc1OC)CN(C(=O)CCCOc1ccc(Cl)cc1Cl)CC2 | ? | - | - | - | - | 35µM
